High-throughput results: PubChem BioAssay, National Center for Advancing Translational Sciences (NCATS)
NS1 inh = influenza NS1 inhibition. Potency, µM (highest dose often 46.1 µM). 0.4% of 270,000 active; also: actives are rising curves; nearly all actives have a fitted effect of over 50% in size
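Compounds were scored for reversing the slow growth caused by influenza A NS1 in S. cerevisiae, measured by optical density at 600 nm. Assay medium contained 2% galactose at pH 6.0; NS1-free yeast of the same strain were the positive control.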
Pf growth 96h = P. falciparum growth inhibition at 96 hour, primary screen for plastid delayed-death inhibitors; P. falciparum luciferase reporter growth, 96 h; Potency, µM (doses to about 28.7 µM), actives largely listed as inhibitors; 6.9% of 320,000 active; AID 504834; active = well fitted inhibition curve with a large enough effect; inconclusive = small, poorly fitted or top-dose-only effect, or another doubt; inactive = no such curve, though single readings can be large or run the other way
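Luminescence readout: decreased luciferase signal marks inhibited growth of reporter-expressing P. falciparum in infected red cells (2% hematocrit, 0.05% parasitemia final), exposed to compound two generations (96 h, 37 C, 5% CO2).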
CHX counter = affects cycloheximide protein synthesis inhibition readout, counter-screen. cell reporter, cycloheximide protein synthesis inhibition counterscreen. max response, %. 12% of 300,000 active. AID 2314; in the data active = max response mostly above about 13%, no sharp cut-off; inactive = mostly below about 14%; also: read at 38.3 µM for the half of the compounds with a filed dose
Shiga toxin inh = Shiga toxin inhibition | Vero cells, Shiga toxin protein synthesis inhibition reporter | inhibition, % at 38.7 µM | 9.2% of 290,000 active; in the data active = inhibition mostly above about 28%, no sharp cut-off; inactive = mostly below about 43%
SARS PLP yeast = blocks SARS-CoV papain-like protease in a yeast assay; S. cerevisiae expressing SARS-CoV PLpro, growth rescue; Potency, µM (doses to about 32.9 µM), usual class: activators; 0.19% of 330,000 active; also: nearly all actives have a fitted effect of over 55% in size
Pf growth 48h = P. falciparum growth inhibition at 48 hours (one generation); 5.9% of 310,000 active; Potency, µM (highest dose often 28.7 µM), usual class: inhibitors; P. falciparum luciferase growth in erythrocytes, 48 h; active = well fitted inhibition curve with a large enough effect; inconclusive = small, poorly fitted or top-dose-only effect, or another doubt; inactive = no such curve, though single readings can be large or run the other way
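Parasite viability was followed by luminescence of a genomically integrated firefly luciferase. Cultures held 0.1% parasitemia at 2% hematocrit (final), incubated under 5% CO2 at 37 C.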
Large screens that a line does not name were inactive. The list is not random: actives were taken first. Their share in the collection is about 21%. Unless noted, calls follow the shape of the full dose curve.

CCOC(=O)n1c(=O)n(Cc2ccc(Cl)c(Cl)c2)c2ccccc21	Pf growth 96h inconclusive, Pf growth 48h inconclusive
CCOc1ncnc2c1[nH]c1ccccc12	none
C[C@H](CO)N1C[C@H](C)[C@@H](CN(C)S(=O)(=O)c2ccc(Cl)cc2)Oc2ccc(NS(=O)(=O)c3ccccc3)cc2CC1=O	none (no result: NS1 inh, Pf growth 96h, CHX counter, Shiga toxin inh, Pf growth 48h)
C=CCNS(=O)(=O)c1ccc(N2C(=O)c3ccccc3C2=O)cc1	Pf growth 96h inconclusive
Fc1cccc(/C=N/Nc2ccc3ccccc3n2)c1	CHX counter 21 (no result: NS1 inh)
CC(C)c1ccc(NC(=O)CSc2n[nH]c(=O)n2Cc2ccco2)cc1	Pf growth 96h 13µM, Pf growth 48h inconclusive
COc1ccc(-c2c3c(nc4sc5c(=O)[nH]c(C)nc5c24)CCC3)cc1	Pf growth 96h inconclusive
Cc1ccc(NC(=O)N2N=C(c3ccc(F)cc3)CC2c2ccc(F)cc2)cc1 (stereo not drawn)	Pf growth 48h inconclusive
Cc1cc(C)cc(NC(=O)CSc2nc(CSc3ccc(Cl)cc3)cc(=O)[nH]2)c1	none
Cc1ccc(O)c(CNc2cccc(C)n2)c1	Pf growth 48h inconclusive
COC(=O)c1ccc(COc2ccc(CNCc3ccc(Cl)cc3)cc2)cc1	CHX counter 34, Shiga toxin inh 43
Cc1c(N=C2NC(=O)/C(=C/c3ccc(O)cc3)S2)c(=O)n(-c2ccccc2)n1C	none
CCCCC(=O)Nc1cccc(NC(=O)c2ccc(Br)o2)c1	none
COc1cccc(OCCNC(=O)c2cc([N+](=O)[O-])cc([N+](=O)[O-])c2)c1	Pf growth 48h inconclusive (no result: NS1 inh)
Cc1ccc(NC(=O)C2CCN(C(=O)[C@@H]3Cc4ccccc4CN3)CC2)cc1	CHX counter 24, Shiga toxin inh 63
CCOC(=O)c1ccc(-n2c(=O)[nH]c3ccccc3c2=O)cc1	Pf growth 96h inconclusive (no result: Pf growth 48h)
COC(=O)CN1C(=O)[C@@H]2[C@H](C1=O)[C@@H]1CC(C(=O)OC)=C[C@@H](C(=O)OC)C3C1=C(C(=O)[C@@]3(C)NC(=O)c1ccccc1)[C@@H]2C (stereo partly drawn)	none (no result: NS1 inh, Pf growth 96h, SARS PLP yeast, Pf growth 48h)
CC(=O)Nc1ccc(C2=NNC(=Nc3ccc(S(=O)(=O)N4CCOCC4)cc3)SC2)cc1	NS1 inh inconclusive, Pf growth 96h 12µM, Pf growth 48h inconclusive
CCn1c(SCC(=O)Nc2nccs2)nnc1-c1cccnc1	CHX counter 31.2
Cc1cc(C)n2nc(SC(C)C(=O)N3CCC4(CC3)OCCO4)nc2n1 (stereo not drawn)	Pf growth 48h 2.62µM
CCc1ccc(NC(=O)C2CCC(CNC(=O)[C@@H]3Cc4ccccc4CN3)CC2)cc1 (stereo partly drawn)	CHX counter 27, Pf growth 48h inconclusive
O=C(CNC(=O)c1cccs1)c1ccc([N+](=O)[O-])cc1	CHX counter 23, Shiga toxin inh 92
Fc1cccc(F)c1/C=N/Nc1ccccn1	CHX counter 50, Shiga toxin inh 95 (no result: NS1 inh)
c1ccc(-c2nc(NCc3cccnc3)c3oc4ccccc4c3n2)cc1	Pf growth 96h 9.3µM, Pf growth 48h inconclusive
Cc1nnc(N)s1	none
Cc1cc(C)cc(OCC(=O)Nc2ccc3c(c2)OCO3)c1	Pf growth 96h inconclusive
COc1cccc(/C=C/C(=O)NCc2ccc(S(N)(=O)=O)cc2)c1	none
Cc1ccc(S(=O)(=O)N2CCN(C(=O)c3cc4c(s3)CCCC4)CC2)c(C)c1	Pf growth 96h inconclusive, Pf growth 48h inconclusive (no result: NS1 inh, CHX counter, Shiga toxin inh)
COC(=O)c1sc2nc(CN3CCOCC3)nc(N3CCOCC3)c2c1C	Pf growth 48h 10µM
N#C/C(=C/c1ccccc1[N+](=O)[O-])c1nc(C2CC2)cs1	CHX counter 24.8
COc1ccc(-n2c(O)c(C(C)=NCCc3c[nH]c4ccccc34)c(=O)[nH]c2=O)cc1	Pf growth 96h inconclusive, Pf growth 48h 12µM
CCN(CC(=O)Nc1ccccc1C(F)(F)F)C(=O)c1cccc(S(=O)(=O)N2CCN(C)CC2)c1	none (no result: NS1 inh, CHX counter, Shiga toxin inh)
Nc1nc(Br)c2ccccc2c1-c1ccccc1	Pf growth 96h inconclusive, Pf growth 48h inconclusive (no result: NS1 inh)
COc1ccc(N(/N=C2\Sc3ccccc3C2=O)C(C)=O)cc1	Pf growth 96h inconclusive, CHX counter 60, Shiga toxin inh active, Pf growth 48h inconclusive (no result: NS1 inh)
O=C(CSc1nnnn1-c1ccc2c(c1)OCO2)NCc1ccccc1	Pf growth 96h inconclusive
COc1ccc(CNc2ccc3c(c2)CCC3)cc1Br	Pf growth 96h 7.4µM, CHX counter 41, Shiga toxin inh 70
ONC(=Nc1cccc(C(F)(F)F)c1)c1cccnc1	Pf growth 48h inconclusive
O=C(Nc1cccc(S(=O)(=O)NC2=NCCC2)c1)c1ccc(C(F)(F)F)cc1	none (no result: NS1 inh, Pf growth 96h, CHX counter, Shiga toxin inh, Pf growth 48h)
Cc1cccc(C2=N[C@@H](Cc3ccccc3)CO2)c1	CHX counter 49, Shiga toxin inh active (no result: NS1 inh, Pf growth 96h, SARS PLP yeast, Pf growth 48h)
Cc1ccc(NC(=O)C(C)Sc2nc(-c3ccccc3)cc(=O)[nH]2)cc1 (stereo not drawn)	none
COc1cc(/C=C2/SC(=S)NC2=O)ccc1OS(=O)(=O)c1ccc(C)cc1	Pf growth 96h 11.7µM
COc1cc(/C=C/C(=O)O)cc(S(=O)(=O)N2CCCc3ccccc32)c1OC	Pf growth 96h inconclusive, CHX counter 12.4
O=C(/C=C/c1ccc(F)cc1)NCc1cccs1	CHX counter 26, Shiga toxin inh 94
O=C(NCc1ccco1)c1cc(-c2ccc3c(c2)OCO3)on1	Pf growth 96h inconclusive, CHX counter 42, Shiga toxin inh 109
CC(=NCCCn1ccnc1)c1c(O)n(C)c(=O)n(C)c1=O	Pf growth 96h 10µM
CCc1ccc(NC(=O)C(=O)c2cn(CC(=O)N3CCCCC3)c3ccccc23)cc1	Pf growth 96h inconclusive
Cc1cccc(NC(=O)c2cccc(S(=O)(=O)N(C)c3ccccc3)c2)n1	Pf growth 96h 13µM, Pf growth 48h 7.4µM (no result: NS1 inh, CHX counter, Shiga toxin inh)
O=C(c1cc2ccccc2o1)c1cccs1	CHX counter 50, Shiga toxin inh 82 (no result: Pf growth 96h)
COc1ccc2cc(C(=O)Nc3ccccc3)sc(=O)c2c1OC	Pf growth 96h inconclusive, CHX counter 43, Shiga toxin inh 34
COc1ccc(OC)c(C2C(C(=O)c3cccs3)=C(O)C(=O)N2CCN2CCOCC2)c1 (stereo not drawn)	none
Cc1cc(S(=O)(=O)NCC(C)C)ccc1OCC(=O)NCC1CCCO1 (stereo not drawn)	Pf growth 96h inconclusive
COc1cc(C)ccc1OCc1cc(C(=O)N2CCCCCC2)no1	CHX counter 30, Shiga toxin inh 64
CCOC(=O)C1=C[C@@]2(CC)CCCN3CCc4c(n1c1ccccc41)[C@H]32	Pf growth 48h 6.01µM (no result: NS1 inh, CHX counter, Shiga toxin inh, SARS PLP yeast)
COc1ccc(OC)c(-c2cc(C(=O)NCc3ccco3)no2)c1	none
Fc1ccc(F)c(C2=NNC(=Nc3ccccc3F)SC2)c1	Pf growth 96h inconclusive, CHX counter 130, Shiga toxin inh 150, Pf growth 48h inconclusive
Nc1nc2n(n1)C1(CCCCC1)C1=C(CCCC1)N2	NS1 inh inconclusive, Pf growth 96h 10µM
Cc1nnc2sc(SCC(=O)Nc3ccc(Cl)cc3)nn2c1=O	Pf growth 96h inconclusive, Pf growth 48h inconclusive
Cc1nn(CCOc2cccc(Br)c2)c(C)c1[N+](=O)[O-]	Pf growth 48h inconclusive (no result: NS1 inh)
Cc1ccc(C)c(/C=N/Nc2ccccn2)c1	CHX counter 20, Shiga toxin inh 53 (no result: NS1 inh)
C(=N\c1nc2ccccc2[nH]1)/c1cccs1	Pf growth 96h 10.4µM
